Compound activity (PubChem)
Shown are actives, neighbours in structure and some others; about 3% of the full set was active somewhere.
S16 viability: toxic to S16 Pmp22-F2sN Schwann cells | S16 Pmp22-F2sN Schwann cells viability, CellTiter-Glo, 24 h | Potency, µM (doses to about 57.5 µM), for the others: top-dose activity change, negative = cytotoxicity, actives largely listed as cytotoxic | 43,000 tested, 0.48% active; further: potency means the concentration at half of the fitted maximal effect; on the % scale 0 is the no-effect control and ±100 the full control effect; nearly all actives have a fitted effect of over 65% in size
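Used to flag compounds lowering reporter output through toxicity, this quantitative HTS measures ATP-based CellTiter-Glo luminescence in S16 Pmp22-F2sN Schwann cells after 24 h compound exposure at 37C.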
pS6 MEF inh: mTORC1 pathway inhibition measured by phospho-rpS6; Tsc2-/- p53-/- MEF, phospho-rpS6 immunofluorescence/PI, 24 h; Potency, µM (doses to about 38.3 µM), inactives show top-dose activity change, negative = inhibition, usual class: inhibitors; 44,000 tested, 0.78% active; AID 493208;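 further: potency means the concentration at half of the fitted maximal effect; plate controls were DMSO for no effect and rapamycin for full effect; nearly all actives have a fitted effect of over 50% in size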
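Cell-based qHTS: Tsc2-/- p53-/- MEF, 24 h cpd, 37 °C; fix/perm, anti-phospho-S6 Alexa-488 + PI; Acumen 488 nm scan; pS6/PI ratio, % positive cells; rapamycin 7.5 nM = inhibition ref; PI count = viability.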
p53null 32C tox: p53 null cell cytotoxicity, permissive temperature; H1299-neo p53 null cells, ATP luminescence, 24 h, 32C; Potency, µM (titrated, usually from 46.1 µM), for the others: at the top dose activity change, negative = cytotoxicity, most hits filed as cytotoxic; 55,000 tested, 0.62% active;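 further: potency means the concentration at half of the fitted maximal effect; 0% = DMSO only and -100% = full killing by 100 µM tamoxifen; nearly all actives have a fitted effect of over 55% in size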
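H1299-neo (p53-null) cells, 600/well, were pre-incubated overnight at 37C, then exposed to compounds at up to 46 uM for 24 hr at 32C. Viability was measured as ATP content by luminescence, and AC50 values came from Hill fits.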
p53null 39C kill: p53 null cell cytotoxicity, nonpermissive temperature. Potency, µM (highest dose often 46.1 µM), without a hit: at the top dose activity, negative = cell killing, actives largely listed as cytotoxic. 55,000 tested, 0.97% active. H1299 p53-null (neo) cells, 39C, ATPlite viability, 24 h;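 further: potency means the concentration at half of the fitted maximal effect; 0% = DMSO only and -100% = full killing by 100 µM tamoxifen; nearly all actives have a fitted effect of over 50% in size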
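Cells seeded at 600/well, 37C overnight. Compound added (up to 46 uM), plates shifted to 39C for 24 hr. ATPlite added, luminescence read after 20 min at room temperature.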
SKOV3 invasion: inhibitors of ovarian cancer cell adhesion and invasion in omental model. SKOV3ip1-GFP adhesion/invasion on 3D omental model, fluorescence. Potency, µM (titrated, usually from 45.8 µM), for the others: at the top dose activity change, negative = inhibition, most hits filed as inhibitors. 46,000 tested, 0.1% active;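 further: potency means the concentration at half of the fitted maximal effect; plate controls were DMSO wells for no effect and tomatine positive control wells for full effect; nearly all actives have a fitted effect of over 65% in size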
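qHTS, 4-pt dose (0.36-46 umol/L); SKOV3ip1-GFP, 1,200 cells/well, no FBS; primary omental fibroblast/mesothelial co-culture 48 h pre-grown; 2 h RT + 16 h 37 C; PBS wash, 4% PFA; GFP count 488/509 nm.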
PMP22 txn prim: PMP22 gene transcription modulation; S16 Pmp22-F2sN Schwann cells, FLuc/NLuc coincidence luminescence, 24 h; 43,000 tested, 2% active; Potency, µM (doses to about 57.5 µM), for inactives: at the highest dose activity change, negative = inhibition, hits mostly inhibitors; active means clear falling dose curves in both reporters; inconclusive means both reporters move, but less clearly or upward; inactive means either reporter flat; the % is the NLuc reporter signal; further: potency means the concentration at half of the fitted maximal effect; on the % scale 0 is the no-effect control and ±100 the full control effect
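S16(c9) Schwann cells with FLuc/NLuc coincidence reporter in the Pmp22 3' UTR; compounds pin-transferred, 24 h at 37C. Dual-luciferase read: FLuc first, then NLuc after Stop&Glo, each 10 min at room temperature.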
NLuc sat counter: counter-screen for PMP22 expression modulators: NanoLuc inhibition, saturating substrate. shares compounds with PMP22 txn prim. Secreted NLuc enzyme (filtered S16 cell medium), Nano-Glo luminescence. Potency, µM (series often up to 57.5 µM), for inactives: at the highest dose activity change, negative = inhibition, usual class: inhibitors. 690 tested, 4% active. AID 1508638; further: potency means the concentration at half of the fitted maximal effect; on the % scale 0 is the no-effect control and ±100 the full control effect
NLuc Km ctr: NanoLuc inhibition at Km substrate, PMP22 artifact check; Potency, µM (titrated, usually from 57.5 µM), without a hit: at the top dose activity change, negative = inhibition, most hits filed as inhibitors; shares compounds with PMP22 txn prim; 690 tested, 5% active; secreted NLuc enzyme, coelenterazine luminescence, Km conditions; further: potency means the concentration at half of the fitted maximal effect; on the % scale 0 is the no-effect control and ±100 the full control effect
FLuc counter: inhibits firefly luciferase, PMP22 counter-screen; shares compounds with PMP22 txn prim; Potency, µM (top dose mostly 57.5 µM), for the others: top-dose activity, negative = inhibition, hits mostly inhibitors; purified P. pyralis FLuc, luminescence, 10 min; 690 tested, under 10 active; further: % of control where 0% means no effect
Target sequence (P08659 whole entry, looked up): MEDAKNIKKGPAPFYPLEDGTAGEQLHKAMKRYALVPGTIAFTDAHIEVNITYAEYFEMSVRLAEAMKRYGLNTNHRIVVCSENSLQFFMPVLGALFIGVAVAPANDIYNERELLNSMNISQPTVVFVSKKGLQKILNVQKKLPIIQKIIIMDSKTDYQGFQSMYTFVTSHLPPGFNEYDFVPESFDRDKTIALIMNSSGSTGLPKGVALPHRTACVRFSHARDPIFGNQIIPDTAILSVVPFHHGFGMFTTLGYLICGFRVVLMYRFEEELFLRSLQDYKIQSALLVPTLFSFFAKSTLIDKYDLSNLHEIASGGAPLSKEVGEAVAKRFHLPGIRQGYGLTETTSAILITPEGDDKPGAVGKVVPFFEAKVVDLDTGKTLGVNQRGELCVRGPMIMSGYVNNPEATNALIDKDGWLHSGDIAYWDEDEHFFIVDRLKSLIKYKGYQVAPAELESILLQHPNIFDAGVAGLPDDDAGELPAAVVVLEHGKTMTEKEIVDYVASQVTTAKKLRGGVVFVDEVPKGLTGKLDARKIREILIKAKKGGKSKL
S16 F2sN tox cnf: confirmation of cytotoxicity in S16 Pmp22-F2sN Schwann cells (luciferase reporters placed in the Pmp22 gene) | S16 Schwann cells viability, CellTiter-Glo ATP luminescence, 24 h | shares compounds with PMP22 txn prim | 690 tested, 7% active | Potency, µM (titrated, usually from 57.5 µM), for the others: top-dose activity change, negative = viability loss, hits mostly cytotoxic | AID 1508641; further: potency means the concentration at half of the fitted maximal effect; on the % scale 0 is the no-effect control and ±100 the full control effect
PMP22 txn cnf: PMP22 transcription modulation, confirmatory; Potency, µM (doses to about 57.5 µM), inactives show at the top dose activity change, negative = inhibition, most hits filed as inhibitors; shares compounds with PMP22 txn prim; S16 Schwann cells Pmp22-F2sN, dual luciferase, 24 h; AID 1508646; 690 tested, 22% active; active means clear falling dose curves in both reporters; inconclusive means both reporters move, but less clearly or upward; inactive means either reporter flat; the % is the FLuc reporter signal; further: potency means the concentration at half of the fitted maximal effect
PMP22 prot conf: rat PMP22 protein level modulation, confirmatory; S16 Schwann cells Pmp22-HiBiT, luminescence, 48 h; shares compounds with PMP22 txn prim; 95 tested, under 10 active; Potency, µM (series often up to 27.9 µM), for inactives: top-dose activity change, negative = inhibition, most hits filed as inhibitors
Target sequence (P25094 whole entry, looked up): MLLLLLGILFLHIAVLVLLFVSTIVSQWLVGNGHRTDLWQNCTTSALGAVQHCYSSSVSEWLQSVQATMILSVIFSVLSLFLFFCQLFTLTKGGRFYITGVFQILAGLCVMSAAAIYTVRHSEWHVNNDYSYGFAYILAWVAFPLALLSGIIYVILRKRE
Starred values were filed as active, the others as inactive; i = inactive; ? = inconclusive; . = no result shown; [ ] = remark or other dose. Unless noted, the call rests on the fitted dose curve; in most records, active means well fitted curve in the direction sought with a large enough effect; inconclusive means small, poorly fitted or top-dose-only effect, or another doubt; inactive means no such curve, though single readings can be large; an effect the other way counts as inactive or inconclusive.

SMILES | S16 viability | pS6 MEF inh | p53null 32C tox | p53null 39C kill | SKOV3 invasion | PMP22 txn prim | NLuc sat counter | NLuc Km ctr | FLuc counter | S16 F2sN tox cnf | PMP22 txn cnf | others
O=C1CC(c2nc3ccccc3n2CCC2CCCCC2)CN1c1ccccc1Cl (stereo unspecified) | 24% | -1% | ? | 16µM* | 6% | 1% | . | . | . | . | .
COc1ccccc1NC(=O)c1oc2ccccc2c1NC(=O)c1c(F)cccc1F | -25% | 2% | -11% | -15% | -8% | -24% | . | . | . | . | .
COc1ccc(N(CC(=O)Nc2cc(OC)cc(OC)c2)S(=O)(=O)c2c(C)noc2C)cc1 | -20% | -1% | 18% | 7% | i | ? | . | . | . | . | .
CCCCn1c(=O)c2oc3ccccc3c2n(CC(=O)Nc2ccc(CC)cc2)c1=O | 14% | 1% | 0% | -10% | -1% | 14µM* | -10% | 5% | -12% | -4% | ?
O=C(CCS(=O)(=O)c1cc(Br)cc2c1N(C(=O)C1CC1)CC2)N1CCN(c2ccc(F)cc2)CC1 | -25% | -12% | 8% | -9% | 16% | ? | . | . | . | . | .
CC(C)OCCCNC(=O)c1ccc(-n2c(-c3ccccc3)cc3c2CCCC3)cc1 | -5% | 0% | -6% | -1% | i | 13µM* | -2% | -2% | 4% | 5% | ?
CCC(=O)C1=C(c2cccc([N+](=O)[O-])c2)N(C(=O)CC)n2c(nnc2-c2ccccc2)S1 | 6% | -3% | -14% | 19% | i | 3µM* | ? | ? | 0% | 16% | 11µM* | PMP22 prot conf=-1%
CC(C)(C)Cn1c(N)nc2ccc(-c3[nH]c(C(C)(C)C)nc3-c3ccc(F)cc3)nc21 | . | . | . | . | 3% | . | . | . | . | . | .
COc1cc(CNc2ccc(O)cc2)cc(Br)c1OCc1ccccc1F | . | . | -23% | . | . | . | . | . | . | . | .
COc1cccc(-n2c(SCC(=O)Nc3c(C)cc(C)cc3C)nc3c([nH]c4ccccc43)c2=O)c1 | -1% | ? | 4% | 17% | -16% | 12µM* | -6% | -11% | 4% | 2% | ?
CCN1CCN(c2ccc(Nc3cc(N(C)C(=O)Nc4c(Cl)c(OC)cc(OC)c4Cl)ncn3)cc2)CC1 | . | . | . | . | 2% | . | . | . | . | . | .
O=C(Nc1ccccc1)Nc1nnc(SCC(=O)N2CCCCC2)s1 | -3% | -7% | -20% | 1% | 0% | -8% | . | . | . | . | .
CCC(=O)N1CCc2cc(S(=O)(=O)CCC(=O)N3CCN(c4ccc(Cl)cc4)CC3)ccc21 | -1% | -2% | 17% | -3% | 2% | 17µM* | ? | -4% | -3% | 12% | ?
CC1(C)CC(O)CC(C)(C)N1[O] | . | . | . | . | 2% | . | . | . | . | . | .
CC(C)NC(=O)c1ccc(-n2c(-c3ccccc3)cc3c2CCCC3)cc1 | ? | ? | 14% | 16% | 1% | 14µM* | -2% | -3% | -1% | ? | -23%
O=C(c1cncc(Br)c1)N1CCC(N2CCCC2)CC1 | . | . | . | . | 4% | . | . | . | . | . | .
Cc1c(Cl)cccc1N1C(N)=C(C#N)C(c2cc(CN3CCOCC3)cs2)C2=C1CCCC2=O (stereo unspecified) | -6% | -3% | 0%[9.22 µM] | -8% | i | 7.2µM* | ? | ? | -8% | -10% | -31%
O=C(CSc1nc2cc(C(=O)NC3CCCC3)ccc2c(=O)n1CC1CCCO1)c1cccc(Cl)c1 (stereo unspecified) | 28µM* | 0% | 7% | 0% | i | 14µM* | -19% | -5% | -6% | -7% | ?
Cc1c(Cn2c(C)nc3c(C(=O)O)cc(N4CCOCC4)cc32)cccc1C(F)(F)F | . | . | . | . | 16% | . | . | . | . | . | .
CC1(C)CC(=O)c2c(C(F)(F)F)nn(-c3ccc(C(N)=O)c(NC4CCC(O)CC4)c3)c2C1 (stereo unspecified) | . | . | . | . | -5% | . | . | . | . | . | .
Cc1ccc(Cn2c(=O)n(CC3CCC(C(=O)N4CCOCC4)CC3)c(=O)c3sccc32)cc1 (stereo unspecified) | 4% | 3% | -6% | 10% | -9% | 9% | . | . | . | . | .
Cc1cc(Nc2sc(C(=O)c3ccc(F)cc3)c(N)c2C(=O)Nc2ccc(F)cc2)ccc1Cl | ? | -11% | 1% | 4% | ? | 6.3µM* | -19% | ? | 3% | ? | 6.1µM*
